Source: PubChem BioAssay (SRMLSC)
Shown are actives, neighbours in structure and some others; about 6.8% of the full set was active somewhere.
DPM-DC inhibit: inhibitors of Streptococcus pneumoniae diphosphomevalonate decarboxylase | purified DPM-DC, PK/LDH coupled NADH fluorescence | calls only at 10 µM | actives 0.49% (n = 65,000);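 active means the 320 compounds with the highest percent inhibition in the single-dose primary screen, excluding strongly autofluorescent ones, cut at about 32% in these data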;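 further: kinetic rate of NADH fluorescence loss reporting ADP formed by the decarboxylase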
PMK inhibit: inhibitors of Streptococcus pneumoniae phosphomevalonate kinase | inhibition, % at 10 µM | purified PMK, PK/LDH-coupled NADH absorbance 340 nm | actives 0.49% (n = 65,000) | AID 539;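 active means top-ranked compounds by inhibition in the single 10 µM screen, taking a fixed number of the strongest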;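 further: 0% = full reaction with DMSO carrier and 100% = background rate without enzyme reaction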
Abs 340nm: compound absorbs light at 340 nm | compound absorbance at 340 nm, fold over control | 65,000 tested, under 10 active | fold change at 10 µM | AID 708;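 active means at 10 µM dose, initial 340 nm absorbance at least 2 fold that of control wells; inactive means change under 2 fold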;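 further: initial absorbance extrapolated from kinetic A340 decline of NADH oxidation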
NADH coupling: inhibition of NAD/NADH coupling enzymes, library profiling; IC50, µM (highest dose often 10 µM), for the others: at the top dose inhibition; actives 0.02% (n = 65,000); coupled PK/LDH NADH assays, four targets; AID 774;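 active means single-dose screening hits from any of four coupled enzyme assays that gave an IC50 when retested across doses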;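 further: the DPM-DC format reads NADH fluorescence rather than 340 nm absorbance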
Spn MK inh: inhibitors of Streptococcus pneumoniae mevalonate kinase; purified MK, PK/LDH-coupled NADH absorbance 340 nm; inhibition, % at 10 µM; actives 0.48% (n = 65,000);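 active means ranked among the strongest by inhibition in the single 10 µM screen, a fixed top-ranked set picked for dose follow-up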
Autofluor 339: intrinsic fluorescence of library compounds, ex339/em460 – biochemical, MLSMR library, data from DPM-DC assay, artefact control, profiling panel; actives 5.5% (n = 65,000); fluorescence fold increase at 10 µM; AID 709; compound autofluorescence, ex339/em460 nm, NADH buffer; hits give high values; 1 = no-compound wells, NADH background;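 active means at 10 µM, mean starting fluorescence two-fold or more over control wells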;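 further: signal is the first read of a kinetic run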
The depositor's hits bear a star; i = inactive; x = not tested or not shown; + = active, no number; [ ] = another dose, or the depositor's remark.

SMILES	DPM-DC inhibit	PMK inhibit	Abs 340nm	NADH coupling	Spn MK inh	Autofluor 339
CC1CCN(c2ccc(C(=O)O)cc2N)CC1	i	18	1	11%	10	1.4
CCOc1nc(-c2ccccc2)ccc1-c1noc(-c2cccnc2)n1	x	13	1	3%	0	1.9
COC(=O)c1ccccc1NC(=O)c1ccc(-c2ccccc2F)o1	x	10	1	2%	6	2.2*
CCc1nc2c(n1O)CCc1nonc1-2	i	11	1.1	5%	3	1.1
c1csc(Cn2c(-c3cccs3)nc3ccccc32)c1	i	3	1.1	14%	13	2.8*
Cc1c(NC(=O)CN2C(=O)c3ccccc3S2(=O)=O)c(=O)n(-c2ccccc2)n1C	i	6	1	5%	9	1.1
Cc1nc(N2CCOCC2)c(C#N)c2c1COC(C)(C)C2	x	0	1	0%	0	2.3*
CCOC(=O)c1ccccc1NC1c2ccccc2C(=O)N1c1ccc(C)cn1 (configuration not stated)	i	2	1	4%	5	1.6
Cc1cc(N2CCN(c3ccccn3)CC2)n2c(nc3ccccc32)c1C#N	i	3	1	11%	12	2.2*
CC1Oc2ccccc2N(CC(=O)N2CCc3ccccc32)C1=O (configuration not stated)	i	14	1	9%	8	1.1
COc1cc2nc(N3CCN(C(=O)c4ccco4)CC3)nc(N)c2cc1OC	i	0	1	2%	6	2.5*
COCCNC(=O)Cn1nc(C(F)(F)F)c(Cl)c1C	i	16	1	5%	0	1.1
Cc1[nH]nc2c1C(c1ccc(F)cc1)C1=C(CC(C)(C)CC1=O)N2 (configuration not stated)	x	12	1.1	5%	8	3.1*
COc1ccc(-c2cc(C(F)(F)F)nc(SCC(=O)NCc3ccco3)n2)cc1OC	x	12	1	4%	9	2.7*
COC(=O)c1oc2ccc(Br)cc2c1NC(=O)CN1CCN(C)CC1	i	12	1	3%	7	1.1
Cc1ccc(C2Nc3ccccc3-c3nc4ccccc4n32)o1 (configuration not stated)	x	0	1.1	1%	10	2.5*
CCOC(=O)N1CCN(c2cc(=O)n(-c3cccc(Br)c3)c(=O)[nH]2)CC1	i	12	1	2%	1	1
O=C(c1cc2nc3c(c(C(F)(F)F)n2n1)CCc1ccccc1-3)N1CCN2CCCC2C1 (configuration not stated)	i	15	1.1	5%	0	1.4
CCC(=O)Oc1ccc2c(C)cc(=O)oc2c1C	+[fluoresces]	12	0.98	5%	7	2.1*
Cc1[nH]nc2c1C(c1cccc(O)c1)C1=C(CC(C)(C)CC1=O)N2 (configuration not stated)	x	9	1.1	5%	1	5*
Cn1c(=O)c2nc(Cl)n(Cc3ccc(Cl)cc3Cl)c2n(C)c1=O	i	4	0.97	5%	11	0.99
Cc1ccc2cccc(OCC(=O)NCc3ccco3)c2n1	i	9	0.99	3%	0	1.1
CC1(C)Oc2ccc3ccc(=O)oc3c2-c2cnoc21	x	10	1.1	8%	5	2.2*
COCC(=O)Nc1c(C(=O)Nc2ccccc2OC)oc2ccccc12	i	11	1	2%	2	1.2
CCOc1cc(S(=O)(=O)NCCc2cccc(C)c2)c(OCC)cc1-n1cnnn1	x	11	1	8%	4	3.7*
O=C(c1ccccc1F)N(Cc1ccc(F)cc1)C1CCS(=O)(=O)C1 (configuration not stated)	i	13	0.99	9%	15	1.1
CCOC(=O)c1c(NC(=O)c2cc(C3CC3)on2)sc2c1CCCC2	x	27*	1.1	14%	0	2.1*
Cc1occc1-c1nnc2sc(-c3ccc(-c4ccc(Cl)cc4)o3)nn12	x	10	1	7%	3	2.1*
COc1ccc(OC)c2c(C)cc(N3CCN(C(=O)c4ccc(F)cc4)CC3)nc12	i	4	1.1	6%	3	2.9*
